This is a sample that favours compounds with a hit; in the whole collection about 7.5% have one here.
HCV inhibitor: inhibitors of hepatitis C virus infection; Huh7.5.1 HCVcc-Cre infection, luciferase reporter, 44 h; Potency, µM (titrated, usually from 41.8 µM), without a hit: at the top dose activity change, negative = inhibition, actives largely listed as inhibitors; 340,000 tested, 3.4% active; further: potency means the concentration at half of the fitted maximal effect
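A cell-based infection assay in which seeded cells (1,000 per well) receive test compound after 4 h, are inoculated with HCVcc-Cre at approximately 0.5 moi, and are incubated 44 h before luminescence detection.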
Vaccinia mCherry: vaccinia inhibition (mCherry reporter); 310,000 tested, 0.63% active; AID 720579; Potency, µM (doses to about 36.5 µM), inactives show top-dose activity change, negative = inhibition, hits mostly inhibitors; Vaccinia virus mCherry reporter infection, fluorescence; calls by dose curve; tested in A549 cells; further: potency means the concentration at half of the fitted maximal effect; nearly all actives have a fitted effect of over 35% in size
FMDV antiviral: antivirals against foot and mouth disease virus; 410,000 tested, 1.2% active; AID 1159524; FMDV antiviral cell-based qHTS; Potency, µM (titrated, usually from 57.9 µM), inactives show at the top dose activity change, negative = inhibition, actives largely listed as inhibitors; calls by dose curve; tested in HEK293T cells; further: read-out not given here; potency means the concentration at half of the fitted maximal effect; nearly all actives have a fitted effect of over 45% in size
FBPA Giardia inh: Giardia lamblia aldolase inhibition; purified Giardia FBPA; Potency, µM (series often up to 59.6 µM), without a hit: at the top dose activity, negative = inhibition, most hits filed as inhibitors; 290,000 tested, 0.71% active; AID 2451; further: potency means the concentration at half of the fitted maximal effect; nearly all actives have a fitted effect of over 55% in size
Target sequence (A8B2U2 whole entry, looked up): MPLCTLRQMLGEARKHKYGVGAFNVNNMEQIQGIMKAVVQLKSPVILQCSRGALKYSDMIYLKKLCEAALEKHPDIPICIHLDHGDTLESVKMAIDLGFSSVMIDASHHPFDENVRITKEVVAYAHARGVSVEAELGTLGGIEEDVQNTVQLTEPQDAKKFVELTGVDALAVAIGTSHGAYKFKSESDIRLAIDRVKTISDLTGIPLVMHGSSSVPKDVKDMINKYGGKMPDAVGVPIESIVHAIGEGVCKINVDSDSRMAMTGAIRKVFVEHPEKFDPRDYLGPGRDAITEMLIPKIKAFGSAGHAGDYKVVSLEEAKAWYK
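40 nM FBPA preincubated 10 min at RT with compound (up to 57.5 uM final), then substrate plus GAPDH/TPI/NAD/arsenate coupling and diaphorase/resazurin added. Fluorescence read after 20 min at RT, 525/598 nm.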
HCMV inh: inhibitors of human cytomegalovirus. HFF cells, HCMV-luciferase reporter, 72 h; active compounds read low. activity change, negative = inhibition, % at 57.5 µM. 410,000 tested, 4.5% active. AID 1259415; in the data active means activity change below about -60%; inconclusive means no clear call, values can overlap the other calls; inactive means above about -39%
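Screen run at 2 compound doses on HFFs infected with reporter HCMV, MOI 1 PFU/cell. Luciferase activity from cell lysates at 72 h post infection gave inhibition relative to buffer-only and Salinomycin wells.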
VACV Venus inh: inhibitors of vaccinia virus (Venus reporter) | Vaccinia virus Venus reporter expression, fluorescence | Potency, µM (top dose mostly 36.5 µM), inactives show top-dose activity change, negative = inhibition, actives largely listed as inhibitors | 330,000 tested, 0.46% active; calls by dose curve; tested in A549 cells; further: potency means the concentration at half of the fitted maximal effect; nearly all actives have a fitted effect of over 30% in size
* marks the source's active call; other numbers are inactive results; i = inactive; ? = inconclusive; / = no result shown; + = active, no number; [ ] = another dose, or the depositor's remark. Unless noted, the call rests on the fitted dose curve; in most records, active means well fitted curve in the direction sought with a large enough effect; inconclusive means small, poorly fitted or top-dose-only effect, or another doubt; inactive means no such curve, though single readings can be large; an effect the other way counts as inactive or inconclusive. On the % scale 0 is the no-effect control and ±100 the full control effect.

SMILES	HCV inhibitor	Vaccinia mCherry	FMDV antiviral	FBPA Giardia inh	HCMV inh	VACV Venus inh
Cc1noc2ncnc(N3CCN(c4cccc(Cl)c4)CC3)c12	10µM*	/	25.1µM*	4.0%	-71.6*	/
Cc1csc(SCC(=O)c2c(N)n(CC(C)C)c(=O)n(C)c2=O)n1	15.8µM*	i	?	2.7%	-74.6*	-21.2%
COc1ccc(NC(=O)c2ccc(S(=O)(=O)N3CCCCCC3)cc2)c(OC)c1	?	i	-11.2%	-8.8%	17.2	-11.7%
O=C(OCCc1ccccn1)c1cccc([N+](=O)[O-])c1	-2.2%	i	17.6%	/	19.2	-23.8%
O=C(Nc1ccncc1)C1CCN(S(=O)(=O)c2cccs2)CC1	11.2%	i	5.7%	3.0%	1.1	-4.6%
NC(=O)CC(NC(=O)c1ccc(Br)cc1)c1ccc(N2CCC(Cc3ccccc3)CC2)c([N+](=O)[O-])c1 (stereo not given)	?	-8.0%	?	-0.6%	6.5	?
CCc1ccccc1NC(=O)c1nnn(Cc2ccc(Cl)cc2)c1N	/	-16.6%	0.0%	/	-7.0	-5.7%
COc1ccc(C)cc1N=Nc1ccc(O)c2ncccc12	?	/	-23.2%	-2.5%	-100.2*	/
COc1ccccc1NS(=O)(=O)c1ccc(C(=O)NCc2ccncc2)cc1	-7.5%	/	-0.9%	/	+	/
CCCNC(=S)N1CCN(c2nc(-c3ccc(C)cc3)cs2)CC1	12.6µM*	-13.0%	?	6.9%	?	-29.9%
Clc1ccc(CSc2nnc(-c3ccncc3)o2)cc1	?	/	-22.6%	-22.7%	-70.2*	/
CC[C@H](C)[C@@H](CN[C@H](CCCCNC)CNC)NCC1CCCC1	9.7%	i	-2.7%	22.7%	?	-1.0%
Cc1[nH]c(=O)n(C(C)C)c(=O)c1Br	19.0%	-15.5%	-9.8%	/	-3.5	-18.2%
CC(=O)O[C@H]1C(=O)[C@@]2(C)C([C@H](OC(=O)c3ccccc3)[C@]3(O)C[C@H](OC(=O)[C@H](O)[C@@H](NC(=O)c4ccccc4)c4ccccc4)C(C)=C1C3(C)C)[C@]1(OC(C)=O)CO[C@@H]1C[C@@H]2OC(=O)[C@H](C)NC(=O)c1ccc(-c2c3ccc(=O)cc-3oc3cc(O)ccc23)c(C(=O)O)c1 (stereo not given in full)	/	/	/	-14.9%[12.9 µM]	/	/
O=c1c2c(nc3c(-c4ccc(Cl)cc4)c[nH]n13)CCC2	?	-6.3%	-14.6%	-6.5%	-76.6*	-25.8%
O=C(CSc1nccn1C1CCCC1)Nc1ccccc1	/	-14.2%	27.3%	/	-24.3	-14.3%
CC(=O)Nc1ccc(NC(=O)C(C)OC(=O)CNC(=O)c2ccc(-c3ccccc3)cc2)cc1 (stereo not given)	34.1%	-12.3%	7.8%	/	-6.0	-11.4%
CN(C)c1cccc2c1c(NC(=O)c1ccc(F)cc1)nn2C	9.7%	/	-27.4%	?	-4.5	/
COc1ccc(-c2noc(CCC(=O)NCCCN3CCC(Cc4ccccc4)CC3)n2)cc1	2.51µM*	-26.4%	?	1.4%	?	-21.3%
CS(=O)(=O)c1ccc(Nc2cc3c(cn2)ncn3Cc2ccco2)cc1	/	/	/	/	-18.4	/
CCOC(=O)N1c2ccccc2Sc2ccccc21	?	i	-12.9%	-1.1%	-33.5	-25.9%
COC(=O)c1ccc(NC(=O)CN(c2cccc(C(F)(F)F)c2)S(C)(=O)=O)cc1	/	-5.4%	?	/	-2.6	1.9%
CCC(C)NC(=O)c1ccccc1-c1ccccc1C(=O)NC(C)CC (stereo not given)	26.1%	3.6%	-8.0%	4.9%	26.9	-8.0%
ON=C1c2ccccc2-c2ccc(O)cc21	?	?	37.6%	/	-29.8	?
O=C(CCOc1ccccc1)NO	/	-8.6%	/	/	/	-4.0%
SMILES	HCV inhibitor	Vaccinia mCherry	FMDV antiviral	FBPA Giardia inh	HCMV inh	VACV Venus inh
O=C1CC(c2ccc(F)cc2)CC2=C1C=Nc1ccccc1N2 (stereo not given)	-19.6%	-17.0%	?	6.0%	-31.1	-22.8%
Cc1ccc(S(=O)(=O)c2c(C)nn(C(C)(C)C)c2OC(=O)c2ccc(Br)o2)cc1	?	?	?	-3.4%	-64.3*	11.2µM*
CCNc1ccc(Br)cc(C(=O)/C=C/c2c(Cl)cccc2Cl)c1=O	12.6µM*	/	31.6µM*	?	/	/
CCN1CCN(c2c(Cl)cccc2NC(=O)c2ccc([N+](=O)[O-])o2)CC1	/	/	/	/	-97.3*	/
Cc1ccc2c(c1)C(c1ccc(F)cc1)N(C(=O)C(C)C)CC(=O)N2 (stereo not given)	/	-25.4%	8.91µM*	/	-104.5*	-11.9%
Oc1cccc(Nc2nc(-c3ccccc3)nc3ccccc23)c1	3.55µM*	?	?	-11.5%	?	?
COc1ccccc1Nc1nnc(SCC(=O)Nc2nc(-c3ccc(F)cc3)cs2)s1	-27.3%	i	-1.9%	1.2%	-88.2*	?
COc1ccc(S(=O)(=O)N(CC(=O)NN=C2CCN(C)CC2)c2cc(Cl)ccc2OC)cc1OC	1.9%	-7.8%	-5.9%	9.6%	24.0	5.6%
CN(CC1CCCO1)S(=O)(=O)c1ccc(C(=O)Nc2ccc3c(c2)OCO3)cc1 (stereo not given)	-13.3%	-12.7%	8.4%	-2.6%	-6.8	-4.2%
COc1ccc(-c2c[n+]3c4n2CCCCC4=C(c2ccccc2)C3)cc1	-27.4%	/	22.4µM*	/	-101.6*	/
CCCS(=O)(=O)N1CCCC(C(=O)Oc2ccc(OC)cc2)C1 (stereo not given)	1.0%	-12.6%	-2.7%	7.9%	0.2	-2.9%
O=C(NCc1cccs1)c1ccc(Cl)c(S(=O)(=O)N2CCCC2)c1	-17.7%	i	11.9%	2.3%	-29.7	-15.4%
O=C(C1CCN(S(=O)(=O)c2ccccc2F)CC1)N1CCc2ccccc21	14.2%	/	-17.7%	/	-67.9*	/
COc1ccc(CCNC(=O)c2ccc(Cl)c(S(=O)(=O)N3CCCC3)c2)cc1	11.2µM*	/	?	/	-73.6*	/
CC(C)(C)c1ccc(OCCOc2ccc(C(C)(C)C)cc2NC=O)c(NC=O)c1	10µM*	-0.4%	?	-11.5%	?	?
OCCCc1cn(Cc2ccccc2)c2ccccc12	-1.3%	-20.5%	-1.1%	-5.7%	19.9	-2.8%
O=C(NCC(c1ccco1)N1CCCC1)c1cc2cc(Cl)ccc2o1 (stereo not given)	12.6µM*	-12.1%	-1.4%	/	-24.8	-27.3%
Cc1c(C(=O)NCC2COc3ccccc3O2)oc2ccc(S(=O)(=O)N3CC(C)CC(C)C3)cc12 (stereo not given)	?	i	/	-10.0%	-16.1	-8.0%
C[C@H](NC(=O)c1[nH]cnc1C(=O)N[C@@H](C)CO)c1ccccc1	/	-15.3%	-15.7%	/	-8.1	-8.4%
COc1ccccc1N1CCN(S(=O)(=O)c2ccc(-c3cc(C(F)(F)F)on3)s2)CC1	/	i	0.891µM*	/	-38.1	-9.8%
CCCCCOc1ccc(NC(=O)Cn2c(-c3cncs3)nc3ccccc32)cc1	/	-29.9%	-8.2%	/	-63.9*	?
O=C(O)c1nc(NCCc2ccccc2)ncc1Cl	11.4%	-7.2%	2.8%	-16.5%	-18.0	-6.0%
CCOC(=O)C1CCC(CN(Cc2c(Cl)cccc2Cl)S(=O)(=O)c2ccc(F)cc2)CC1 (stereo not given)	/	3.0%	-11.0%	/	-26.9	-6.9%
CC1CCc2nc(NC(=O)c3ccc(S(=O)(=O)N4CCCc5ccccc54)cc3)sc2C1 (stereo not given)	?	-9.9%	?	3.3%	-87.0*	-17.6%
NC(=O)CCCn1c(C(=O)c2cc(Cl)c(N)c(Cl)c2)c2ccc([N+](=O)[O-])cc2[n+]1[O-]	11.2µM*	?	?	/	-12.9	11.2µM*

Bioassay records from PubChem BioAssay.
